Normalized growth data for eight compounds are collected here from PubChem BioAssay AID1159580 (chemical genetic matrix, 2015).

A short description of this assay: chemical genetic growth profiling, strain panel (AID 1159580).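 Also: tested at 20 µM; growth read once vehicle control cultures reached saturation at 30 °C; 1 = growth at the plate median or of vehicle wells; lower values mean less growth of the strain.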 Particulars: S. cerevisiae deletion strains, growth OD.
[1] abbreviates: locus YAL040C, strain CLN3, hits give low values.
[2] abbreviates: locus YCL061C, strain MRC1 (second series), hits give low values.
[3] abbreviates: locus YDR363W, strain ESC2, hits give low values.
Where [4] appears, read: locus YER002W, strain NOP16, hits give low values.
Where [5] appears, read: locus YGR078C, strain PAC10, hits give low values.
Where [6] appears, read: locus YGR229C, strain SMI1, hits give low values.
The mark [7] stands for this setting: locus YMR307W, strain GAS1, hits give low values.
[8] abbreviates: locus YNL175C, strain NOP13, hits give low values.
Where [9] appears, read: locus YNL197C, strain WHI3, hits give low values.
Setting [10] is: locus YNL224C, strain SQS1, hits give low values.
Setting [11] is: locus YNL322C, strain KRE1, hits give low values.
Where [12] appears, read: locus YOR083W, strain WHI5 (second series), hits give low values.
Setting [13] is: locus YPL241C, strain CIN2, hits give low values.
The mark [14] stands for this setting: locus YAL013W, strain DEP1, hits give low values.
Where [15] appears, read: locus YDR150W, strain NUM1, hits give low values.
The mark [16] stands for this setting: locus YJR075W, strain HOC1, hits give low values.
[17] abbreviates: locus YMR263W, strain SAP30, hits give low values.
Where [18] appears, read: locus YNL153C, strain GIM3, hits give low values.
Setting [19] is: locus YPL055C, strain LGE1, hits give low values.
Where [20] appears, read: locus YNL128W, strain TEP1, hits give low values.

Hit rate of the full screen: of about 5,500 compounds, about 2,000 (36%) were called active. Not shown: some 18% with an inconclusive outcome. The list shows a part of the results. A number with no mark means an inactive call. Rule as the data show it: active = normalized growth mostly below about 0.91 (no sharp cut-off); inconclusive = no clear call, values can overlap the other calls; inactive = mostly above about 0.92.

On to `N#C/C(=C\c1ccc(O)c(O)c1)C(=O)NCCCNC(=O)/C(C#N)=C/c1ccc(O)c(O)c1`, for which the normalized growth is, setting by setting: under setting [1], 0.994; under setting [2], 1.01; under setting [3], 0.999; under setting [4], 0.987; under setting [5], 0.992; under setting [6], 0.758 (active). For the same compound, the normalized growth by setting is: under setting [7], 0.982; under setting [8], 1.01; under setting [9], 0.988; under setting [10], 1; under setting [11], 0.981; under setting [12], 1.01. For the same compound, the normalized growth under setting [13] is 0.997.

In the case of `COc1cc(/C=C(\C#N)C(N)=S)cc(OC)c1OC`, the normalized growth is 0.979 under setting [14]; 1.02 (locus YBR229C, strain ROT2, hits give low values); 1 (locus YCL061C, strain MRC1, hits give low values); 0.943 (locus YDL101C, strain DUN1, hits give low values); 0.943 (locus YDL134C, strain PPH21, hits give low values); 0.961 under setting [15]. Moreover, the normalized growth by setting is: (locus YEL061C, strain CIN8, hits give low values) 0.674 (active); under setting [5], 0.977; (locus YHR030C, strain SLT2, hits give low values) 0.476 (active); (locus YHR087W, strain rtc3, hits give low values) 0.986; (locus YJL187C, strain SWE1, hits give low values) 0.942; (locus YJR043C, strain POL32, hits give low values) 0.986. The normalized growth reads like this: under setting [16], 0.983; (locus YKL190W, strain CNB1, hits give low values) 0.71 (active); (locus YLR039C, strain RIC1, hits give low values) 0.854; (locus YLR058C, strain SHM2 (second series), hits give low values) 1.01; (locus YLR085C, strain ARP6, hits give low values) 0.377 (active); (locus YLR262C, strain YPT6, hits give low values) 0.832. Besides, the normalized growth is 0.86 (active) (locus YML094W, strain GIM5, hits give low values); 1.02 (locus YMR219W, strain ESC1, hits give low values); 0.982 under setting [17]; 1.15 under setting [7]; 0.989 under setting [18]; 0.886 (locus YNL298W, strain CLA4 (second series), hits give low values). The normalized growth by setting is: under setting [11], 0.987; (locus YNR030W, strain Alg12, hits give low values) 0.761 (active); under setting [19], 0.966; under setting [13], 0.558 (active); (locus YPR135W, strain CTF4, hits give low values) 0.756.

Regarding `N#CC(C#N)=Cc1ccc(O)c(O)c1`, the normalized growth is, setting by setting: under setting [14], 1; under setting [1], 1.01; under setting [2], 1; under setting [15], 0.998; under setting [3], 1.02; under setting [4], 0.992. The normalized growth was 0.982 under setting [6]; 0.959 under setting [16]; 0.988 under setting [7]; 0.998 under setting [8]; 0.995 under setting [9]; 0.998 under setting [10]. Further, under setting [12], the normalized growth is 1.03.

`N#C/C(=C\c1ccc(O)c(O)c1)C(=O)NCCc1ccccc1`: the normalized growth under setting [1] is 0.986; the normalized growth under setting [2] is 0.987; the normalized growth under setting [15] was 0.988; the normalized growth under setting [3] is 1; the normalized growth under setting [4] was 0.995; the normalized growth under setting [5] was 1.01. The normalized growth was 0.952 under setting [6]; 0.99 under setting [16]; 1 under setting [17]; 1.01 under setting [7]; 0.999 under setting [20]; 1 under setting [8]. Also, the normalized growth runs as follows: under setting [9], 1; under setting [10], 0.998; under setting [11], 1; under setting [12], 0.994; under setting [13], 0.996.

In the case of `COc1cc(C=C(C#N)C#N)cc(O)c1O`, the normalized growth by setting is: under setting [14], 1.01; under setting [1], 0.941; under setting [2], 0.979; under setting [3], 0.997; under setting [4], 1; under setting [5], 0.982. For the same compound, the normalized growth reads like this: under setting [17], 0.993; under setting [7], 0.993; under setting [20], 0.968; under setting [8], 0.972; under setting [9], 0.978; under setting [10], 0.969. In addition, the normalized growth is 0.997 under setting [12] and 1.01 under setting [19].

For `CC(C)(C)c1cc(C=C(C#N)C#N)cc(C(C)(C)C)c1O`, the normalized growth is 0.965 under setting [1]; 1.01 under setting [2]; 1.01 under setting [15]; 1.03 under setting [3]; 1.02 under setting [4]; 1.02 under setting [6]. In addition, the normalized growth by setting is: under setting [7], 0.999; under setting [20], 0.973; under setting [18], 0.821; under setting [8], 0.943; under setting [9], 0.884 (active); under setting [10], 0.931. In addition, the normalized growth is, setting by setting: under setting [12], 0.85 (active); under setting [13], 1.

For `N#C/C(=C\c1ccc(O)c(O)c1)C(=O)NCCCc1ccccc1`, the normalized growth runs as follows: under setting [1], 0.98; under setting [2], 1; under setting [15], 0.991; under setting [3], 1.01; under setting [4], 0.993; under setting [5], 1. In addition, the normalized growth runs as follows: under setting [6], 0.941; under setting [7], 0.996; under setting [20], 0.996; under setting [8], 0.998; under setting [9], 1.01; under setting [10], 1. The normalized growth reads like this: under setting [11], 1; under setting [12], 1.01; under setting [19], 0.991.

`N#CC(C#N)=Cc1cc(O)c(O)c(O)c1`: the normalized growth under setting [1] was 0.951; the normalized growth under setting [2] was 0.998; the normalized growth under setting [15] is 0.988; the normalized growth under setting [3] was 1; the normalized growth under setting [4] is 0.996; the normalized growth under setting [6] is 0.97. Moreover, the normalized growth is 0.996 under setting [17]; 0.995 under setting [7]; 0.986 under setting [20]; 0.975 under setting [18]; 1.01 under setting [8]; 1.01 under setting [9]. Moreover, the normalized growth under setting [10] was 0.999, the normalized growth under setting [12] is 0.995 and the normalized growth under setting [13] was 0.999.
